The text below walks through data of PubChem BioAssay (EPA / NIEHS).

SMILES strings stand for the structures. Inconclusive results are not listed. Active and inactive are the calls of the source. The calls were made as follows, unless noted: active = hit-call score of the fitted dose curve at least 0.9, where 1 is the maximum; inactive = score below 0.9.

Assay [1] concerns the target Estrogen receptor (Homo sapiens) (UniProt P03372). In words: OT_ERa_GFPERaERE_0480: Odyssey Thera (OT) 8-hour HeLa Transcription Induction Assay for Estrogen Receptor (AID 2283381). The method, boiled down: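 Fluorescent reporter signal, imaged by microscopy and scored with image-analysis algorithms, was taken 8 h after chemical dosing of HeLa cells; activity was fitted upward relative to DMSO.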

Assay [2] has the same target. The experiment in a line: OT_ERa_GFPERaERE_0120: Odyssey Thera (OT) 2-hour HeLa Transcription Induction Assay for Estrogen Receptor (AID 2283382; active = hit-call score of the fitted dose curve at least 0.9, where 1 is the maximum). A digest of the protocol:
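HeLa, 384-well, 2 h chemical exposure; GFP reporter induction (ERE), fluorescence microscopy; high content image analysis; positive fitting direction vs DMSO.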

In assay [3] the target is Retinoic acid receptor RXR-alpha (Homo sapiens) (UniProt P19793). In words: OT_NURR1_NURR1RXRa_1440: Odyssey Thera (OT) 24-hour HEK293T Protein Complementation Assay for Nurr1/retinoid X receptor (RXR) (AID 2283386; active = hit-call score of the fitted dose curve at least 0.9, where 1 is the maximum). A digest of the protocol:
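Interaction of Nurr1 with RXRα brings fused reporter fragments together in human HEK293T cells, restoring a functional reporter. Fluorescence intensity is measured 24 h after chemical treatment, and values are analysed in the positive direction against DMSO.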

Assay [4] is described as follows: CEETOX_H295R_11DCORT: CeeTox H295R High-throughput Steroidogenesis Assay for 11-Deoxycortisol (11DCORT) (AID 2283432). Conditions: actives raise or lower the signal. A digest of the protocol: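 Steroidogenesis in human H295R cells: 48 h chemical exposure after forskolin priming, 11-deoxycortisol measured by LC-MS/MS.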
The nature of assay [5]: CEETOX_H295R_OHPREG: CeeTox H295R High-throughput Steroidogenesis Assay for OH-Pregnenolone (OHPREG) (AID 2283434). Particulars: actives raise or lower the signal. A digest of the protocol: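 Human adrenal H295R cells were prestimulated 48 h with 10 uM forskolin, then exposed 48 h to chemical in 0.1% DMSO. Medium 17alpha-hydroxypregnenolone was quantified by HPLC-MS/MS after MTBE extraction; bidirectional fitting versus DMSO baseline.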

Assay [6] in a line: CEETOX_H295R_OHPROG: CeeTox H295R High-throughput Steroidogenesis Assay for OH-Progesterone (OHPROG) (AID 2283435).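 As to AC50: 17alpha-hydroxyprogesterone secreted into medium measured by HPLC-MS/MS.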 Conditions: actives raise or lower the signal. The method, boiled down:
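H295R, 10 uM forskolin prestim 48 h; cmpd in 0.1% DMSO 48 h; medium MTBE-extracted, HPLC-MS/MS for OH-progesterone; 7-pt std curve; bidirectional fit vs DMSO; MTT viability, chemicals diluted until viability >/=70%.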

Assay [7] is described as follows: CEETOX_H295R_ANDR: CeeTox H295R High-throughput Steroidogenesis Assay for Androstenedione (ANDR) (AID 2283436). Particulars: actives raise or lower the signal. A digest of the protocol:
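H295R human adrenal cells (passages ≤10) were exposed to test chemicals for 48 h; androstenedione in medium was MTBE-extracted and quantified by HPLC-MS/MS against a 7-point standard curve. Bidirectional fitting used DMSO as baseline.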

The nature of assay [8]: CEETOX_H295R_CORTIC: CeeTox H295R High-throughput Steroidogenesis Assay for Corticosterone (CORTIC) (AID 2283437).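 Also: corticosterone secreted into medium quantified by mass spectrometry.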 Particulars: actives raise or lower the signal. The method, boiled down:
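H295R cells were prestimulated 48 h with 10 uM forskolin, then exposed 48 h to test chemical in 0.1% DMSO. Medium corticosterone was MTBE-extracted and quantified by HPLC-MS/MS; bidirectional fit versus DMSO baseline.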

Assay [9] is described as follows: CEETOX_H295R_CORTISOL: CeeTox H295R High-throughput Steroidogenesis Assay for Cortisol (AID 2283438).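 Also: cortisol secreted into medium quantified by LC-MS/MS.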 Conditions: actives raise or lower the signal. The method, boiled down: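 Forskolin 10 uM 48 h prestim → test cmpd in DMSO (0.1% final) 48 h → medium MTBE-extracted → LC-MS/MS cortisol vs 7-pt std curve. Gain/loss of signal fitted vs DMSO. MTT viability in same wells.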

Assay [10] in a line: CEETOX_H295R_DOC: CeeTox H295R High-throughput Steroidogenesis Assay for DOC (AID 2283439). Particulars: actives raise or lower the signal. A digest of the protocol: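 Readout: 11-deoxycorticosterone in culture medium by reverse-phase C18 HPLC with ESI+ tandem MS after MTBE extraction. Cells: H295R, forskolin-primed (10 uM, 48 h), chemical-treated 48 h; DMSO 0.1% final. Activity fitted bidirectionally versus DMSO.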

Assay [11] is described as follows: CEETOX_H295R_ESTRADIOL: CeeTox H295R High-throughput Steroidogenesis Assay for Estradiol (AID 2283440).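 Also: estradiol secreted into medium quantified by LC-MS/MS after dansyl derivatisation.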 Particulars: actives raise or lower the signal. The method, boiled down:
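Estradiol secreted into the medium was measured by tandem mass spectrometry after liquid-liquid extraction and dansylation. Human H295R cells had been forskolin-primed (10 uM, 48 h) before a 48 h chemical exposure with 0.1% DMSO.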

The nature of assay [12]: CEETOX_H295R_ESTRONE: CeeTox H295R High-throughput Steroidogenesis Assay for Estrone (AID 2283441).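 Also: estrone secreted into medium measured by LC-MS/MS after dansyl derivatization.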 Particulars: actives raise or lower the signal. The method, boiled down:
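H295R cells prestimulated 48 h with 10 uM forskolin, then exposed 48 h to chemicals in 0.1% DMSO final; estrone in medium extracted with MTBE, dansyl-derivatized, quantified by HPLC-MS/MS; bidirectional fitting versus DMSO, viability by MTT.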

Assay [13] can be described thus: CEETOX_H295R_PROG: CeeTox H295R High-throughput Steroidogenesis Assay for Progesterone (PROG) (AID 2283442).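 As to AC50: human H295R adrenal cells primed with 10 µM forskolin before dosing; progesterone secreted into medium by H295R cells measured by HPLC-MS/MS.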 Particulars: actives raise or lower the signal. The method, boiled down: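 Steps: seed H295R cells and let them adhere overnight; prime 48 h with 10 uM forskolin; dose with compound in DMSO at 0.1% final for 48 h; extract medium steroids with MTBE; measure progesterone by LC-MS/MS. MTT viability was run in the same wells.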

Assay [14] in a line: CEETOX_H295R_TESTO: CeeTox H295R High-throughput Steroidogenesis Assay for Testosterone (TESTO) (AID 2283457). Particulars: actives raise or lower the signal. The method, boiled down: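 H295R, passage ≤10, 48 h dosing; media extracted with MTBE → HPLC-MS/MS for testosterone; 7-pt standard curve sets LLOQ/ULOQ; bidirectional fit vs DMSO; MTT viability same wells.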
A short description of assay [15]: ATG_XTT_Cytotoxicity: Cytotoxicity Assessment in the Attagene TRANS-FACTORIAL HepG2 Assay (AID 2283584; active = hit-call score of the fitted dose curve at least 0.9, where 1 is the maximum). A digest of the protocol:
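Cells: human HepG2, transiently transfected with MRTU reporter constructs. Exposure 24 h. Readout: XTT, cell number. Baseline/neg ctrl DMSO; loss-of-signal scored.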

Assay [16] has as its target Peroxisome proliferator-activated receptor gamma (Homo sapiens) (UniProt P37231). In words: OT_PPARg_PPARgSRC1_0480: Odyssey Thera (OT) 8-hour Protein-Complementation Assay for Peroxisome Proliferator-activated Receptor Gamma / SRC-1 Co-activator (AID 2283387; active = hit-call score of the fitted dose curve at least 0.9, where 1 is the maximum;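 also: nuclear to cytoplasmic split Venus YFP fluorescence ratio reporting PPARg SRC-1 interaction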). The method, boiled down:
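Split-YFP (IFP1/IFP2) PPARg/SRC-1 reporter, HEK293T, 37 °C, 5% CO2; 8 h compound; formaldehyde fix + Draq5; high-content imaging, N/C ratio, ≥350 cells/image, positive direction vs DMSO.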

Assay [17] has the same target. In words: OT_PPARg_PPARgSRC1_1440: Odyssey Thera (OT) 24-hour Protein-Complementation Assay for Peroxisome Proliferator-activated Receptor Gamma/ SRC-1 Co-activator (AID 2283388; active = hit-call score of the fitted dose curve at least 0.9, where 1 is the maximum;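 also: nuclear to cytoplasmic ratio of reconstituted Venus YFP fluorescence in fixed imaged cells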). A digest of the protocol: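 Protein-fragment complementation between PPARg and coactivator SRC-1 was measured by fluorescence imaging in transiently transfected HEK293T cells after 24 h treatment. Signal was quantified as N/C ratio in the 488 nm channel, with DMSO as negative control.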

Assay [18] has as its target Estrogen receptor beta (Homo sapiens) (UniProt Q92731). The experiment in a line: OT_ER_ERbERb_1440: Odyssey Thera (OT) 24-hour HEK293T Protein-Complementation Assay for Estrogen Receptor-beta/-beta Homodimer (AID 2283380; active = hit-call score of the fitted dose curve at least 0.9, where 1 is the maximum;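 also: fluorescence gain from ER beta LBD homodimer complementation read by laser scanning cytometry; scored as signal increase over DMSO baseline for both agonists and antagonists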). A digest of the protocol:
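HEK293T cells stably expressing human ER-beta LBD (aa 310-547) PCA homodimer pair, dosed 24 h; formaldehyde-fixed, Draq5-stained. Readout: increase in nuclear (agonist) or nuclear plus cytoplasmic (antagonist) fluorescence intensity versus DMSO, gain-of-signal fitting.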

Assay [19] has as its target Retinoic acid receptor RXR-alpha (Homo sapiens) (UniProt P19793). The experiment in a line: OT_NURR1_NURR1RXRa_0480: Odyssey Thera (OT) 8-hour HEK293T Protein Complementation Assay for Nurr1/retinoid X receptor (RXR) (AID 2283385; active = hit-call score of the fitted dose curve at least 0.9, where 1 is the maximum). The method, boiled down:
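8 h compound exposure, HEK293T; Nurr1/RXRα fragment complementation; fluorescence intensity; positive fitting direction vs DMSO baseline.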

As a reminder, the AC50 is the concentration giving half of the maximal activity seen.

Sequence of Estrogen receptor beta (Homo sapiens) (Q92731 whole entry, looked up, the tested form may be a part): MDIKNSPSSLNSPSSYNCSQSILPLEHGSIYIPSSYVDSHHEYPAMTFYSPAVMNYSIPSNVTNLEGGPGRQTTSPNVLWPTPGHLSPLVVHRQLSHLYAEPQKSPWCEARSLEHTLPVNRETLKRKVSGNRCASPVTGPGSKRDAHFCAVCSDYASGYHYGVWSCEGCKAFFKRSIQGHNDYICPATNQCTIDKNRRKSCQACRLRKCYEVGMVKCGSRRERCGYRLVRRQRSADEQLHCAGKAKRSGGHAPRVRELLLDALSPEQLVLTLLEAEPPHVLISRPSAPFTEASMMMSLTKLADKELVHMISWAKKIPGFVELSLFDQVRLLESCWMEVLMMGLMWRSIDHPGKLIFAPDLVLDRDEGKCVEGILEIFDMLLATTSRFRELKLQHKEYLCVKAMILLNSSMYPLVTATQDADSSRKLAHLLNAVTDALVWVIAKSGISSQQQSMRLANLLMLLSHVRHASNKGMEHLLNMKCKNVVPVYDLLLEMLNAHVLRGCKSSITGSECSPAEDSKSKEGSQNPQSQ
Sequence of Retinoic acid receptor RXR-alpha (Homo sapiens) (P19793 whole entry, looked up, the tested form may be a part): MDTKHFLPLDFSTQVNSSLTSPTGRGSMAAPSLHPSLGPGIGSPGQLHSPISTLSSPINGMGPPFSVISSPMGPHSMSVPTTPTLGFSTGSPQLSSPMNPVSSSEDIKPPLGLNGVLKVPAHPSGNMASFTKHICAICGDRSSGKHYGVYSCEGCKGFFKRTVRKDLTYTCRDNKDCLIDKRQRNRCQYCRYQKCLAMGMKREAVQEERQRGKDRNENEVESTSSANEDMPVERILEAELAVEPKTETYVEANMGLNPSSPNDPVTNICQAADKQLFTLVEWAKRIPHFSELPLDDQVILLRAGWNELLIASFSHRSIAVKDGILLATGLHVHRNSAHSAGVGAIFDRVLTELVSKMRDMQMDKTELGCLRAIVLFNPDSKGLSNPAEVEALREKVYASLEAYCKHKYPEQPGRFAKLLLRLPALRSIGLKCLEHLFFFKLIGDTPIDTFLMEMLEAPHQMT
Sequence of Estrogen receptor (Homo sapiens) (P03372 whole entry, looked up): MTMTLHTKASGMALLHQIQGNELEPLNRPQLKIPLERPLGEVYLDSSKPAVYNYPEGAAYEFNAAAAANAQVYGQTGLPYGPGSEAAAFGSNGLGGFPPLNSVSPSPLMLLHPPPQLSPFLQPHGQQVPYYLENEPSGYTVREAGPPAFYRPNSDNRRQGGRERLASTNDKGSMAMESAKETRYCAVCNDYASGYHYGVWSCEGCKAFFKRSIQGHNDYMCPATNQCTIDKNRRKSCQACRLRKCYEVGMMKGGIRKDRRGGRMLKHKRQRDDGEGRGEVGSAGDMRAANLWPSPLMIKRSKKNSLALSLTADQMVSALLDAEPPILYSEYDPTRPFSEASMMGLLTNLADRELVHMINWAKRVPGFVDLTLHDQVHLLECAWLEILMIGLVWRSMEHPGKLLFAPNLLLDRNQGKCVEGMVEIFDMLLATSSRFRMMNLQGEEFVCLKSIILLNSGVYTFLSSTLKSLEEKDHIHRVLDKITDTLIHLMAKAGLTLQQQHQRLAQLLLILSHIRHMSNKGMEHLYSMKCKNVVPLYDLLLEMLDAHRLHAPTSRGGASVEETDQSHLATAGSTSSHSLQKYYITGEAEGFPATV
Sequence of Peroxisome proliferator-activated receptor gamma (Homo sapiens) (P37231 whole entry, looked up): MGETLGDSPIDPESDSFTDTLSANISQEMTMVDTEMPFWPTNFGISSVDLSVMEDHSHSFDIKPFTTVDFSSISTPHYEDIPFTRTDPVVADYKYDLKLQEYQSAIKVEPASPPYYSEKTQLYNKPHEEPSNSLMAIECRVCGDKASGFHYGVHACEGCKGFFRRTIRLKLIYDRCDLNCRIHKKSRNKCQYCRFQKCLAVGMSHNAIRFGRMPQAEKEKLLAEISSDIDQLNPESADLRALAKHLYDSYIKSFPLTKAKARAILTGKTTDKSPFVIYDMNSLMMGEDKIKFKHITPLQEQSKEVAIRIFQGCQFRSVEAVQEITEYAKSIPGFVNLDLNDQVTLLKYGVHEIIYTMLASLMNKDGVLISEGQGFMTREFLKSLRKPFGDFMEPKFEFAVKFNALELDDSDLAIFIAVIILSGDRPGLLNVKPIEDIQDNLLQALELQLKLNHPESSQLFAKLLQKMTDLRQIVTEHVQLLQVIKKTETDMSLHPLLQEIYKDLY

For the compound `c1ccc2c(c1)ccc1cc3c(ccc4ccccc43)cc12`, the compound was called inactive in assay [1], in assay [2] and in assay [3].

Turning to `COc1ccc2nc(N)sc2c1`, the outcome in assay [4], in [5], in assay [7], in [8], in [9] and in assay [10] was inactive. In addition, the result in [11], in assay [12], in [14] and in [15] was inactive. The AC50 in assay [6] was 7.33 µM (active); in assay [13], 22.4 µM (active).

Consider `OC1CCCCCCCCCCC1`, for which the compound was classed as inactive in assay [1], in assay [2], in [3], in [16], in assay [17] and in [15].

As for `CCCCCCC1(C)CCC(=O)O1` (stereo not given), the call in assay [1], in assay [2], in assay [16], in [17] and in assay [15] was inactive.

With `C=C1C2CCC(C2)C1(C)C` (stereo not given), the compound was called inactive in assay [18], in [1], in assay [2], in assay [16], in [17] and in assay [15].

Take `CO[Si](CCC1CCC2OC2C1)(OC)OC` (stereo not given): the call in [4], in assay [5], in assay [6], in [7], in [8] and in assay [9] was inactive. Further, the call in assay [10], in assay [13], in [14] and in assay [15] was inactive.

On to `Cc1ccc(C(C)(C)C)cc1`, for which the call in assay [1], in assay [2], in assay [19], in assay [3], in [16] and in assay [17] was inactive. In addition, in assay [15], the result was inactive.

As to `CCCCNc1ccc(NCCCC)c2c1C(=O)c1ccccc1C2=O`, the compound was called inactive in assay [4], in assay [5], in assay [7], in [8], in assay [9] and in assay [10]. The outcome in assay [11], in assay [12], in assay [14] and in assay [15] was inactive. The AC50 is 0.164 µM (active) in [6] and 0.208 µM (active) in assay [13].

For the compound `CCCCCCCCO[C@@H]1O[C@H](CO)[C@@H](O)[C@H](O)[C@H]1O`, the result in assay [18], in assay [1], in [2], in [16], in assay [17] and in assay [15] was inactive.

Regarding `C1=CCCC1`, the call in assay [4], in assay [7], in [8], in [9], in assay [10] and in assay [14] was inactive. In addition, in assay [15], the compound was called inactive.

For `O=C1C(N(CO)C(=O)NCO)N(CO)C(=O)N1CO` (stereo not given), the compound was called inactive in [18], in [1], in [2], in assay [16], in assay [17] and in assay [15].
